A selection: hits, their analogues and other compounds. The true share with any hit is near 19%.
DT40 TDP1 CPT = growth inhibition of DT40 Tdp1-/-;hTDP1 cells with camptothecin (screen for TDP1 inhibitors); actives 12% (n = 420,000); chicken DT40 Tdp1-/-;hTDP1 cells + 20 nM CPT, ATP luminescence, 48 h; Potency, µM (doses to about 46.2 µM), for the others: top-dose activity change, negative = growth inhibition, most hits filed as inhibitors; also: nearly all actives have a fitted effect of over 55% in size
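Chicken DT40 Tdp1-/- cells stably complemented with human TDP1 were seeded at 400 cells/well in medium containing 20 nM camptothecin, exposed to pin-transferred compounds, and grown at 37 °C for at least 48 hr. Viability was read as ATP luminescence.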
KB-V1 MDR tox = kills drug-selected multidrug resistant KB-V1 cells; actives 3.4% (n = 400,000); Potency, µM (series often up to 46.1 µM), usual class: cytotoxic; AID 1347076; KB-V1 MDR cells viability, CellTiter-Glo, 72 h; also: nearly all actives have a fitted effect of over 60% in size
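KB-V1, DMEM (no phenol red) + 10% FBS; cpd pin-transferred, titration series; 72 h, 37 degrees C; CellTiter-Glo, luminescence. Data normalized, curve-fit.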
HT1080 IDH1KD tx = kills HT-1080 cells with IDH1 knockdown | Potency, µM (highest dose often 46.1 µM), without a hit: at the highest dose activity, negative = toxicity, actives largely listed as cytotoxic | AID 686971 | HT-1080 IDH1 knockdown viability, ATP luminescence, 48 h | actives 2% (n = 360,000);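 also: 0% = DMSO wells and -100% = cell-free medium wells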
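CellTiter-Glo luminescence after 48 h compound exposure at 37 degrees C of IDH1-knockdown HT-1080 cells in 5% FBS RPMI. %Activity scaled between DMSO wells and cell-free media wells, with curves fitted and assigned curve classes.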
HT1080-NT tox = kills 2HG-producing HT-1080-NT fibrosarcoma cells. HT-1080-NT fibrosarcoma viability, CellTiter-Glo ATP luminescence, 48 h. actives 1.6% (n = 360,000). Potency, µM (top dose mostly 46.1 µM), without a hit: at the top dose activity, negative = less viability, usual class: cytotoxic;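 also: NT is the 2HG producing partner of a matched IDH1 knockdown line; 0% = DMSO-treated cells and -100% = media-only wells without cells; nearly all actives have a fitted effect of over 55% in size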
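Compounds were tested in concentration-response format on HT-1080-NT cells for 48 hours at 37 degrees C. Cell viability came from CellTiter-Glo luminescence; curves were classified by r2, response magnitude and activity.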
DT40 TDP1 no CPT = qHTS for Inhibitors of human tyrosyl-DNA phosphodiesterase 1 (TDP1): qHTS in cells in absence of CPT. DT40 Tdp1-/- hTDP1 cells, no CPT, ATP luminescence, 48 h. Potency, µM (titrated, usually from 46.2 µM), inactives show at the highest dose activity change, negative = growth inhibition, most hits filed as inhibitors. actives 15% (n = 420,000). AID 686978, 2013; also: nearly all actives have a fitted effect of over 55% in size
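Camptothecin absent (DMSO only). Human TDP1-complemented DT40 knockout cells, 400 cells/well, 37 °C for minimum 48 hr; ATP measured via CellTiter-Glo, 30 min dark incubation, luminescence.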
KB-3-1 cytotox = kills parental KB-3-1 adenocarcinoma cells. KB-3-1 viability, CellTiter-Glo ATP luminescence, 72 h. Potency, µM (highest dose often 46.1 µM), usual class: cytotoxic. actives 1.4% (n = 400,000). AID 1347075; also: nearly all actives have a fitted effect of over 60% in size
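Cytotoxicity measured as CellTiter-Glo luminescence after 72 h at 37 C. Compound titrations were pinned onto drug-naive KB-3-1 parental adenocarcinoma cells grown in DMEM with 10% FBS, and normalized data fitted to concentration-response curves.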
* = called active by the depositor; i = inactive; ? = inconclusive; . = no result given. Calls follow the shape of the dose curve; as a rule, active = well fitted curve in the direction sought with a large enough effect; inconclusive = small, poorly fitted or top-dose-only effect, or another doubt; inactive = no such curve, though single readings can be large; an effect the other way counts as inactive or inconclusive. Unless noted, % is scaled to controls: 0 for no effect and ±100 for the full control effect; potency is read from the fitted curve at half-maximal effect.

SMILES	DT40 TDP1 CPT	KB-V1 MDR tox	HT1080 IDH1KD tx	HT1080-NT tox	DT40 TDP1 no CPT	KB-3-1 cytotox
CSc1ncccc1C(=O)OCC(=O)c1cc(C)n(C)c1C	-21%	?	12%	7%	-30%	i
COC(=O)c1sccc1NC(=O)C1CC1	13%	i	0%	11%	-26%	i
Cc1ccc(C(NC(=O)Cc2cccs2)C(=O)Nc2ccc(C(C)C)cc2)cc1 (configuration not stated)	16µM*	i	.	.	?	i
Cn1c(-c2ccccc2)cc2onc(-c3ccccc3)c2c1=O	15µM*	i	-6%	-2%	21µM*	i
COc1ccc(-n2nc(C(=O)NCCc3ccc(Cl)cc3)c3c4ccccc4n(C)c3c2=O)cc1	8.2µM*	i	.	.	10µM*	i
O=C(NC1CC1)C1CCN(c2nc3ccccc3s2)CC1	-17%	i	-2%	-4%	9%	i
Cc1cc(=O)[nH]c2ccc(Cc3ccccc3)cc12	6%	9.2µM*	-17%	-25%	-28%	?
Cc1ccc2[nH]cc(C(=O)CN3CCN(c4ccccc4F)CC3)c2c1	?	10µM*	-5%	11%	-17%	i
Cc1cc(C)cc(OCC(=O)NC(Cc2c[nH]c3ccccc23)C(=O)O)c1 (configuration not stated)	-22%	i	.	.	0%	i
O=C(c1ccc2nc3ccccc3c(=O)n2c1)N1CCN(Cc2ccc3c(c2)OCO3)CC1	29µM*	i	-6%	-7%	?	i
Cc1ccc(C)c(NC(=O)C(OC(=O)c2cc[n+]([O-])cc2)c2ccccc2)c1 (configuration not stated)	4%	i	8%	8%	10%	i
O=[N+]([O-])c1ccc(S(=O)(=O)N2CCN(Cc3ccco3)CC2)cc1	-27%	i	11%	0%	?	i
COCCNc1c2c(c(C#N)c3nc4ccccc4n13)CCCC2	26µM*	?	-17%	-14%	21µM*	i
COc1ccc(C2NC(=O)NC(C)=C2C(=O)OC2CCCCC2)cc1 (configuration not stated)	18µM*	i	3%	-2%	?	i
Cc1[nH]c(-c2ccccn2)nc(=S)c1Cl	10µM*	?	-23%	0%	?	i
C[C@]12c3[nH]c4ccccc4c3CCN1C(=O)C(CC(=O)NCc1cccc(C(F)(F)F)c1)C[C@@H]2C(=O)N1CCCCC1 (some centres not stated)	21µM*	i	?	-30%	15µM*	i
CCc1ccccc1NC(=O)CN1C(=O)CCn2nc(-c3cccn3C)cc21	1%	i	.	.	-2%	i
COc1ccc(OC)c(CC(=O)NC(c2ccccc2)c2ccccc2)c1	-12%	i	-13%	-8%	-27%	i
COc1ccc(/C=C/c2c(-c3ccc(OC)cc3)oc3ccccc23)cc1	-9%	i	1%	-3%	-16%	i
Cc1ccc(NC(=O)CSc2ncnc3ccccc23)cc1S(=O)(=O)N1CCCCC1	26µM*	i	?	-29%	?	i
